Assay outcomes deposited in PubChem BioAssay by National Center for Advancing Translational Sciences (NCATS).
The list is not random: actives were taken first. Their share in the collection is about 2.1%.
B2AR arrestin: qHTS assay of beta-arrestin-biased ligands of beta2-adrenergic receptor. Beta-2 adrenergic receptor (Homo sapiens), P07550. beta-arrestin recruitment to beta2AR, cell-based reporter. Potency, µM (titrated, usually from 46.1 µM), for inactives: top-dose activation, most hits filed as activators. 330,000 tested, 0.02% active;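 note: potency is the fitted concentration of half-maximal effect; 0% = DMSO controls and full agonism = EC100 isoproterenol or metaproterenol; nearly all actives have a fitted effect of over 65% in size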
p53 reactivator: qHTS assay for re-activators of p53 using a Luc reporter; H1299 p53-A138V BP100-luciferase reporter, luminescence, 24 h; Potency, µM (titrated, usually from 92.2 µM), for the others: at the highest dose activity change, positive = activation, usual class: activators; 320,000 tested, 0.063% active; AID 504706, 2011; note: potency is the fitted concentration of half-maximal effect; % of control where 0% means no effect; nearly all actives have a fitted effect of over 45% in size
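p53-null H1299 cells stably carrying temperature-sensitive p53-A138V and a BP100-luciferase reporter were pinned with compounds (4-point, 1:5 series) and held 24 hrs at 37 deg C. Luminescence was read 10 min after detection reagent.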
Giardia kill: Small Molecules that selectively kill Giardia lamblia: qHTS; AID 540267, 2011; 340,000 tested, 0.15% active; Giardia lamblia trophozoite viability; activity change, % at 7.66 µM, hits read low; in the data active = activity change below about -80%; inconclusive = between about -30% and that limit;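 note: parasites exposed to compound for two days anaerobically before the ATP read; % is set by controls: 0 for no effect and ±100 for the full control effect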
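ATP-content bioluminescence gauges trophozoite survival. Cells (100/well) receive compound and incubate anaerobically for 48 hrs at 37 deg C; detection reagent follows for 15-30 min at room temperature.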
Mito fusion act: qHTS Assay for Small Molecule Inhibitors of Mitochondrial Division or Activators of Mitochondrial Fusion. 320,000 tested, 0.23% active. Potency, µM (titrated, usually from 46.1 µM), inactives show at the top dose growth rescue (activation), most hits filed as activators. S. cerevisiae fusion-defective mutant growth rescue, CellTiterGlo 48 h; note: potency is the fitted concentration of half-maximal effect; % of control where 0% means no effect; nearly all actives have a fitted effect of over 45% in size
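Luminescent cell viability in 1536-well qHTS format served as the measure of rescued growth in ts fusion-mutant S. cerevisiae cultured on non-fermentable YPEG for 48 hours at 37C.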
ClpP mod: qHTS Assay for Activators of ClpP. AID 651965, 2013. purified B. subtilis ClpP, FRET peptide cleavage, 20 min. Potency, µM (doses to about 57.5 µM), for inactives: top-dose activity change, negative = active. 340,000 tested, 1.9% active. ATP-dependent Clp protease proteolytic subunit (Bacillus subtilis (strain 168)), P80244; active = well fitted falling curve with a large enough effect; inconclusive = small, poorly fitted or top-dose-only effect; inactive = no such curve, though single readings can be large or run the other way; note: potency is the fitted concentration of half-maximal effect; the source files actives as falling curves though it sought activators and does not explain the sign; nearly all actives have a fitted effect of over 65% in size
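Buffer: 100 mM Tris/HCl pH8, 100 mM KCl, 0.05% low protease BSA, 2.5% glycerol, 0.01% Tween-20. ClpP 10 microg/mL final; 20 min RT; delta FRET normalized to ADEP and DMSO controls.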
uPA generation: qHTS for Inhibitors of Cell Surface uPA Generation; 330,000 tested, 0.31% active; Potency, µM (highest dose often 38.3 µM), for the others: at the highest dose activity change, negative = inhibition, hits mostly inhibitors; AID 540303, 2011; cell surface uPA generation assay, qHTS; active = well fitted inhibition curve with a large enough effect; inconclusive = small, poorly fitted or top-dose-only effect; inactive = no such curve, though single readings can be large or run the other way; tested in mouse RAW 264.7 cells; note: potency is the fitted concentration of half-maximal effect; % is set by controls: 0 for no effect and ±100 for the full control effect; nearly all actives have a fitted effect of over 55% in size
An asterisk follows results filed as active; ? = inconclusive; / = no result given; ! = not confirmed by another sample. Unless noted, calls come from the whole dose curve; as a rule, active = well fitted curve in the direction sought with a large enough effect; inconclusive = small, poorly fitted or top-dose-only effect, or another doubt; inactive = no such curve, though single readings can be large; an effect the other way counts as inactive or inconclusive.

SMILES | B2AR arrestin | p53 reactivator | Giardia kill | Mito fusion act | ClpP mod | uPA generation
CCOC(=O)c1cc2c(=O)n3ccccc3nc2n(C(C)C)c1=NC(=O)c1ccncc1 | -1% | -8% | -10 | 5% | 28µM* | -1%
Cc1ccc(CNc2oc(-c3ccco3)nc2C#N)cc1 | 0% | -2% | 2 | 7% | 16µM* | -5%
CCOC(=O)COc1ccc2c(c1)C(=O)CC(C)(C)O2 | 0% | 0% | 0 | 2% | 28µM* | /
CSc1ccc(CCNC(=O)c2sc3ncccc3c2-n2cccc2)cc1 | / | / | / | / | -11% | /
COc1cccc(C(=O)NCc2cn3cccc(C)c3n2)c1 | / | / | / | / | -9% | /
COc1ccc(S(=O)(=O)N(C(=O)c2ccncc2)c2ccc3oc4c(c3c2)CCCC4)cc1 | 0% | 25% | -1 | 11µM* | -2% | -5%
COc1ccc(S(=O)(=O)Nc2ccccc2C(=O)NCc2ccco2)cc1 | 0% | -6% | 7 | 6% | ? | 3%
CCOc1cc2[nH]c(=O)n(CCCN3CCCC3=O)c(=O)c2cc1OCC | 0% | 8% | 8 | -1% | 11µM* | 3%
O=C(CNc1cccc(S(=O)(=O)N2CCCC2)c1)Nc1cccc(Br)c1 | 0% | 0% | -1 | 2% | -1% | -1%
CCN(CC)c1ccc(/C=N/NC(=O)CC(C)C)cc1 | 0% | 8% | -6 | -1% | 18µM* | 0%
COc1ccc2oc(=O)c(C(=O)NCC3CCCO3)cc2c1 (configuration not stated) | 0% | ? | -21 | 3% | 28µM* | -2%
COc1cc(-c2nnc(SCC(=O)N3CCOCC3)o2)cc(OC)c1OC | 0% | -1% | -4 | -6% | -1% | -14%
Cc1ccc(CN(Cc2ccco2)c2cnc(S(C)(=O)=O)nc2C(=O)Nc2ccccc2Br)o1 | / | / | / | / | -11% | /
O=C1CC(C(=O)Nc2ccc(O)c(C(=O)O)c2)C(c2ccccc2)O1 (configuration not stated) | -1% | 0% | 4 | 2% | 25µM* | -3%
Cc1cccc(N2CCN(S(=O)(=O)c3ccc4c(c3)C(C(C)C)C(=O)N4)CC2)c1C (configuration not stated) | / | / | / | / | -1% | /
CCC(C)Nc1ccc(NC(C)CC)cc1 (configuration not stated) | 0% | -36% | -101*! | -44% | -2% | ?
O=C(COC(=O)c1ccccc1NCCO)NCCc1ccccc1 | 0% | 18% | 19 | -4% | 14µM* | 2%
Cc1ccc(-c2c(C(=O)N(C)Cc3ccccc3)oc(=O)c3ccccc23)cc1 | 0% | -13% | 15 | 16µM* | -1% | 0%
Cc1ccc(N(C)C(=O)C2CCN(S(=O)(=O)c3c(C)noc3/C=C/c3c(C)cc(C)cc3C)CC2)cc1 | / | / | / | / | -8% | /
CC(C)C(=O)N1CCN(c2ccccc2NC(=O)c2ccc([N+](=O)[O-])o2)CC1 | 0% | ? | -89* | 32% | -1% | -12%
COc1ccc(Br)cc1C(C[N+](=O)[O-])c1c(N)n(C)c(=O)n(C)c1=O (configuration not stated) | -1% | -15% | -2 | -10% | -3% | 3.5µM*
O=C(COc1ccccc1C(=O)Nc1ccccc1)NC1CCCCC1 | / | / | / | / | 1% | /
CSc1ccc(CCNC(=O)Cn2ncn3c(cc4ccccc43)c2=O)cc1 | / | / | / | / | 20µM* | /
COc1cc(C)c(C)cc1S(=O)(=O)Nc1cccc(-c2ccc(N3CCOCC3)nn2)c1 | / | / | / | / | -1% | /
CCn1cc(C(=O)O)c(=O)c2cc(F)c(N3CCN(S(=O)(=O)c4ccc(NC(=O)OC)cc4)CC3)cc21 | 0% | -9% | 16 | 1% | 18µM* | 1%
SMILES | B2AR arrestin | p53 reactivator | Giardia kill | Mito fusion act | ClpP mod | uPA generation
Cc1cccc(-c2cc(C(=O)Nc3cccnc3)c3ccccc3n2)c1 | 0% | -26% | 4 | 11% | 1% | -4%
COc1ccccc1NC(=O)CSc1oc(-c2cccs2)nc1S(=O)(=O)c1ccccc1 | / | / | / | / | -10% | /
Nc1ccc(-c2nc3c(Cl)c(N)ccc3[nH]2)cc1 | 0% | -8% | 1 | -2% | 28µM* | -9%
COc1cccc(CN(C(=O)c2oc3cc(C)ccc3c2C)C2CCS(=O)(=O)C2)c1 (configuration not stated) | / | / | / | / | -3% | /
COc1ccc(CN(C)c2ccc(-c3nc(-c4ccc(OC)c(OC)c4)no3)cc2[N+](=O)[O-])cc1 | / | / | / | / | -1% | /
Nc1cc(N)cc(C(=O)c2ccccc2)c1 | / | / | / | / | -1% | /
CCn1ccc2cc(S(=O)(=O)N3CCC(C(=O)NCCc4ccccc4Cl)CC3)ccc21 | / | / | / | / | -12% | /
O=C(NCc1ccccc1)c1ccc2c(c1)sc1nc(-c3ccc(F)cc3)cn12 | / | / | / | / | -10% | /
CCc1ccccc1NC(=O)Nc1c[nH]c(=O)[nH]c1=O | / | / | / | / | -1% | /
COCc1cc(S(=O)c2ccc(Cl)cc2)nc(C)n1 (configuration not stated) | 0% | -9% | 6 | -3% | 1% | 5µM*
Cc1ccc(OC(=O)c2cccc([N+](=O)[O-])c2)c(-n2nc3ccccc3n2)c1 | 0% | ? | -9 | -5% | -8% | -2%
COc1ccc(OC)c(/C=C/C(=O)N(C)CC(=O)Nc2cc(C)ccc2C)c1 | -1% | -5% | -15 | 4% | 1% | -1%
O=C(CN1C(=O)c2cccnc2Oc2ccc(Cl)cc21)Nc1cccc(C(F)(F)F)c1 | / | / | / | / | -4% | /
CN(CCC#N)S(=O)(=O)c1ccc2[nH]cc(C(=O)NCCc3ccccc3)c(=O)c2c1 | -2% | -8% | 5 | 4% | 28µM* | 0%
COc1ccccc1OCC(=O)Nc1oc(-c2ccccc2)c(-c2ccccc2)c1C#N | 0% | -4% | -2 | -8% | ? | 0%
COC(=O)COc1ccc(C)cc1-n1nc2ccccc2n1 | 0% | 1% | ? | 11% | / | -2%
COc1ccc2nc(/N=C\N(C)C)sc2c1 | -1% | ? | 5 | 3% | 2% | 0%
Cc1cc(C)cc(-n2c(SCC(N)=O)nc3c(oc4ccccc43)c2=O)c1 | / | / | / | / | 1% | /
COc1cc2c(c(O)c1OC)C(=O)C(OC)CCC2 (configuration not stated) | 1% | 7% | 26 | 0% | 28µM* | -5%
COc1cc2c[n+](C)c3c4ccccc4ccc3c2cc1OC | / | / | -5 | / | 8.9µM* | -5%
